# CYP2C19 inh – blockers of cytochrome P450 2C19 activity – biochemical, luminescence, ADME assay, primary screen; inhibition, % at 5 µM; P33261; 96,000 tested, 21% active; AID 778, 2007; CYP2C19 Supersomes, luciferin-H EGE luminescence, 30 min;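 active means CYP2C19 inhibition above a set limit at 5 µM in the primary screen, cut at about 50% in these data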;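 further: plate controls were negative control wells for no effect and 2.5 mM tranylcypromine positive control for full effect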
# CYP2C9 inh – blockers of cytochrome P450 2C9 activity – biochemical, luminescence, ADME assay, primary screen | P11712 | CYP2C9 Supersomes, luciferin-H conversion | inhibition, % at 5 µM | 96,000 tested, 20% active | AID 777, 2007;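 active means blocking of liver enzyme CYP2C9 beyond about 50% at 5 µM, limit read from the data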
# Target sequence (P11712 whole entry, looked up): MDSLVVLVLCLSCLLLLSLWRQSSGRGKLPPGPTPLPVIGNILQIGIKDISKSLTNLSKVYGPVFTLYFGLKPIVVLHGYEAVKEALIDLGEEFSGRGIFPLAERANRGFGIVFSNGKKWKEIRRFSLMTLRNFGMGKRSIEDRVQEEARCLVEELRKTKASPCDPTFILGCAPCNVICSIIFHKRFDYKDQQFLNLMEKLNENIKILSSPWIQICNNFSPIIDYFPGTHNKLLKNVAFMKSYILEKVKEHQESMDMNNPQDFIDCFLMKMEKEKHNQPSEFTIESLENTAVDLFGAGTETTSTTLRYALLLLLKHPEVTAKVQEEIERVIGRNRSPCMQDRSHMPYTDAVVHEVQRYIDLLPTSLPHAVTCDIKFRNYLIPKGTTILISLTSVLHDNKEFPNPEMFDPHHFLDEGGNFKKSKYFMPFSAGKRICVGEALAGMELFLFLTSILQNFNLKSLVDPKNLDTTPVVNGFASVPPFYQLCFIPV
# CYP2C19 act – human CYP2C19 activators, primary screen, biochemical, luminescence. 96,000 tested, under 10 active. activation factor at 5 µM. Cytochrome P450 2C19 (Homo sapiens), P33261. AID 1025, 2008. recombinant CYP2C19, luciferin-H EGE luminescence; stronger effect = higher value; 0 = fully inhibited enzyme, 1 = untreated enzyme;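 active means activation factor of at least 2 at 5 µM in the primary screen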;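 further: 0 = wells with 2.5 mM tranylcypromine and 1 = vehicle-only wells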
# CYP2C9 activ – human CYP2C9 activators, primary screen, biochemical, luminescence. activation factor at 5 µM. recombinant CYP2C9, luciferin-H conversion; stronger effect = higher value; factor 1 = untreated enzyme, 0 = blocked. Cytochrome P450 2C9 (Homo sapiens), P11712. 96,000 tested, 1.4% active;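 active means activation factor of 2 or more for CYP2C9 at a 5 µM dose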;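 further: 0 = sulfaphenazole-blocked wells and 1 = vehicle-only wells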
# * marks the source's active call; other numbers are inactive results. The list is not random: actives were taken first. Their share in the collection is about 31%.
SMILES,CYP2C19 inh,CYP2C9 inh,CYP2C19 act,CYP2C9 activ
CCc1sc(C(=O)NC2CCN(C)CC2)cc1Br,-4,39,1,0.6
Oc1c(C(c2ccco2)N2CCN(C(c3ccccc3)c3ccccc3)CC2)sc2ncnn12 (stereo unspecified),95*,94*,0,0.1
Cc1ccc(NC(=O)C(C)c2ccc(-c3ccccc3)c(F)c2)cc1 (stereo unspecified),48,96*,0.5,0
Cc1ccc(NC(=O)c2cc(NC(=O)C3CC=CCC3C(=O)O)ccc2N2CCOCC2)cc1Cl (stereo unspecified),9,61*,0.9,0.4
Cc1nc(SCC(=O)Nn2c(-c3ccccc3)nc3ccccc3c2=O)n[nH]1,0,30,1,0.7
O=C(CCSc1nnc(-c2ccncc2)o1)Nc1ccc(F)cc1,85*,57*,0.1,0.4
O=C(c1cnc(N2CCN(c3ncccn3)CC2)c2ccccc12)N1CCN(c2ncccn2)CC1,42,64*,0.6,0.4
O=C(Cn1nc(-c2ccccc2)ccc1=O)NCCN1CCN(Cc2ccccc2)CC1,84*,8,0.2,0.9
O=C1c2ccccc2C(=O)N1CC(O)COCc1ccccc1 (stereo unspecified),81*,-1,0.2,1
COc1ccc2nc3c(cc2c1)c(NC(=O)C1CCCO1)nn3CC(C)C (stereo unspecified),48,66*,0.5,0.3
Cc1ccc2[nH]c(SCC(=O)N3CCOCC3)nc2c1C,81*,16,0.2,0.8
COc1ccc(C(c2nnnn2C2CCCC2)N2CCC(C(N)=O)CC2)c(OC)c1 (stereo unspecified),6,4,0.9,1
O=C(c1ccc2c(c1)OCCO2)N1CCCCC1,12,-2,0.9,1
Cc1cc(Nc2ccccc2)nc(N2CCOCC2)n1,-23,7,1.2,0.9
CCOC(=O)c1cnc2sc3c(n2c1=O)CCCC3,8,-24,0.9,1.2
CC1(C)Cc2noc(N)c2C(C)(C)N1OC(=O)c1cccs1,98*,83*,0,0.2
CCn1c(Cc2cccn2C)nnc1SCC(=O)c1ccc(C)cc1,47,27,0.5,0.7
Cc1nnc(SCC(=O)N2CCN(Cc3ccccc3)CC2)s1,89*,19,0.1,0.8
CCN(CC)CCCN(Cc1cc2cc3c(cc2[nH]c1=O)OCCO3)C(=O)Nc1ccc(F)cc1,19,6,0.8,0.9
CCN(CC)c1ccc(C2C(C(=O)Nc3ccccn3)=C(C)NC3=C2C(=O)CC(C)(C)C3)cc1 (stereo unspecified),42,94*,0.6,0.1
CC(C)c1c(C#N)c(N)nc(SCC(=O)c2cc3ccccc3oc2=O)c1C#N,7,92*,0.9,0.1
NC(=O)C1(N2CCCCC2)CCN(Cc2nc3ccccc3c(=O)[nH]2)CC1,15,4,0.9,1
COc1ccc(-n2nc(C(=O)NCC(=O)NCc3ccco3)c3ccccc3c2=O)cc1,9,62*,0.9,0.4
COC(=O)c1cc2ccsc2n1CC(=O)N1CCCc2ccccc21,95*,93*,0.1,0.1
Cc1cccc(NS(=O)(=O)c2ccccc2)n1,-6,-8,1.1,1.1
SMILES,CYP2C19 inh,CYP2C9 inh,CYP2C19 act,CYP2C9 activ
O=C(Cn1ncc2c(=O)oc3ccccc3c21)NCCCN1CCCC1=O,80*,11,0.2,0.9
N#Cc1cc2c(nc1SCc1cccnc1)CCC2,87*,23,0.1,0.8
FC(F)(F)c1ccccc1Nc1nccs1,8,-12,0.9,1.1
Clc1ccc(C(c2nnnn2CCc2ccccc2)N2CCSCC2)cc1 (stereo unspecified),80*,79*,0.2,0.2
CCCn1nnc(NC(=O)c2ccccc2Cl)n1,1,-16,1,1.2
O=C1CC(N2CCN(Cc3ccccc3)CC2)C(=O)N1CCc1ccccc1 (stereo unspecified),-5,-4,1,1
O=C(CN1C(=O)COc2ccccc21)NCCCN1CCc2ccccc2C1,6,3,0.9,1
CCCCN(CCCC)S(=O)(=O)c1ccc(NC(=O)c2cccs2)cc1,60*,91*,0.4,0.1
Cn1cc(SCC(=O)O)c2ccccc21,3,3,1,1
CCC(CC)NC(=O)c1cc(OC)c(OC)cc1[N+](=O)[O-],-8,7,1.1,0.9
c1ccc(SCc2nc(-c3ccccn3)no2)cc1,76*,45,0.2,0.6
Cc1ccc(-n2c(C)nc3c(cnn3-c3ccc(C)c(C)c3)c2=O)cc1C,7,5,0.9,0.9
Clc1c(CSc2nc3ccccc3o2)nc2sccn12,48,-16,0.5,1.2
O=c1cc(-c2ccccc2)n(S(=O)(=O)c2ccccc2)o1,52*,-7,0.5,1.1
Cc1nc2cc(-c3cccc(F)c3)nn2c(N2CCN(C(=O)c3ccco3)CC2)c1C,7,4,0.9,1
COc1ccc(C2C(C#N)=C(N)Oc3cc(O)ccc32)cc1OC (stereo unspecified),38,36,0.6,0.6
O=C(CN1CCN(S(=O)(=O)c2ccc(Cl)cc2)CC1)Nc1ccc2c(c1)OCCO2,42,14,0.6,0.9
O=C(c1ccc(-c2ccc(Cl)cc2)o1)N1CCN(c2ccc([N+](=O)[O-])cc2Cl)CC1,70*,92*,0.3,0.1
CCCCN1CCc2c([nH]c3c(C)cccc23)C1=O,46,48,0.5,0.5
CCOc1ccccc1NC(=O)COn1nnc2ccc(Cl)cc21,56*,-26,0.4,1.3
CC1=NN(c2ccc(F)cc2)C(=O)C1C(c1cccc(O)c1)c1c(C)[nH]n(-c2ccc(F)cc2)c1=O (stereo unspecified),7,59*,0.9,0.4
COc1cccc(OCc2nc3ncc(Br)cc3[nH]2)c1,54*,35,0.5,0.6
O=C(c1ccc2snnc2c1)N1CCOCC1,30,-6,0.7,1.1
N#Cc1cccc(NC(=O)CN2NS(=O)(=O)c3ccccc3C2=O)c1,10,17,0.9,0.8
Cc1cccc(OCCc2nnc(N)s2)c1C,-1,-5,1,1.1
c1ccc(CCc2nn3c(Cn4nnc5ccccc54)nnc3s2)cc1,45,25,0.6,0.8
Cc1ccccc1S(=O)(=O)Cc1ccc(C(=O)N2CCN(c3ccc(F)cc3)CC2)o1,47,44,0.5,0.6
OCCN(Cc1ccccc1)Cc1ccc(F)c(F)c1,84*,30,0.2,0.7
CCCCn1c2c(c(=O)n(C)c1=O)C(c1ccc(OC)cc1)N1CCCCCC1=N2 (stereo unspecified),20,17,0.8,0.8
CC(C)CNc1nc(Oc2ccc(=O)n(-c3ccccc3)n2)nc(N2CCOCC2)n1,18,20,0.8,0.8

# Compound activity deposited in PubChem BioAssay by Sanford-Burnham Center for Chemical Genomics.
